Reference: PubChem BioAssay (Tox21)
Values without a mark were called inactive. Inconclusive results are not listed. A call without a number means that no potency is given here. Calls of active or inactive are those of the source. Unless noted, calls come from the whole dose curve; as a rule, active = well fitted curve in the direction sought with a large enough effect in the repeat runs; inconclusive = weak or mixed curves; inactive = no such curve, though single readings can be large; an effect the other way counts as inactive or inconclusive.

Assays:
[1] = qHTS RealTime-Glo MT Cell Viability Assay in HEK293 cells - 0 hour (AID 1224880); note: top concentration of the series differs between compounds; nearly all actives have a fitted effect of over 45% in size
Outline: (§1)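 Luminescence readout at each listed time point; HEK293, 600 cells/well, RealTime-Glo MT reagent added with cells; compounds pinned (23 nL in DMSO) after 5 h at 37 C; continuous culture at 37 C.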

[2] = A CellTox Green Cytotoxicity Assay to monitor cytotoxicity in HEK293 cells - 32 hour (AID 1224881); note: nearly all actives have a fitted effect of over 40% in size
Outline: (§2)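 Read-out: fluorescence of a cell-impermeant cyanine dye staining DNA of dead cells, proportional to cytotoxicity. HEK293, 600 cells/well with reagent, compound (23 nL DMSO) added after 5 h; reads at 0, 8, 16, 24, 32, 40 h.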

[3] = A CellTox Green Cytotoxicity Assay to monitor cytotoxicity in HepG2 cells - 0 hour (AID 1224882); note: nearly all actives have a fitted effect of over 35% in size
Outline: (§3)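 HepG2, 600 cells/well premixed w/ CellTox Green; 5 h settle, 37 C/5% CO2; pintool cpd add (DMSO); 37 C, 40 h; fluorescence read at 0, 8, 16, 24, 32, 40 h.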

[4] = A CellTox Green Cytotoxicity Assay to monitor cytotoxicity in HepG2 cells - 32 hour (AID 1224883); note: nearly all actives have a fitted effect of over 50% in size
Outline: as §3

[5] = A CellTox Green Cytotoxicity Assay to monitor cytotoxicity in HEK293 cells - 8 hour (AID 1224884); note: nearly all actives have a fitted effect of over 35% in size
Outline: as §2

[6] = qHTS RealTime-Glo MT Cell Viability Assay in HepG2 cells - 16 hour (AID 1224885); note: nearly all actives have a fitted effect of over 50% in size
Outline: (§4)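 qHTS, HepG2, 600 cells/well, RealTime-Glo (NanoLuc + prosubstrate) added with cells; 5 h preincubation; DMSO compound addition; 37 C; luminescence at 0/8/16/24/32/40 h.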

[7] = qHTS RealTime-Glo MT Cell Viability Assay in HEK293 cells - 8 hour (AID 1224887); note: top concentration of the series differs between compounds; nearly all actives have a fitted effect of over 50% in size
Outline: as §1

[8] = A CellTox Green Cytotoxicity Assay to monitor cytotoxicity in HEK293 cells - 16 hour (AID 1224888); note: nearly all actives have a fitted effect of over 35% in size
Outline: as §2

[9] = qHTS RealTime-Glo MT Cell Viability Assay in HepG2 cells - 0 hour (AID 1224889); note: nearly all actives have a fitted effect of over 50% in size
Outline: as §4

[10] = A CellTox Green Cytotoxicity Assay to monitor cytotoxicity in HepG2 cells - 8 hour (AID 1224890); note: nearly all actives have a fitted effect of over 45% in size
Outline: as §3

[11] = qHTS assay to identify small molecule antagonists of the estrogen receptor alpha (ER-alpha) signaling pathway using the BG1 cell line in the presence of 0.1 nM 17-beta-estradiol - cell viability counter screen (AID 1259241); note: nearly all actives have a fitted effect of over 40% in size
Outline: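 VM7Luc4E2 cells (endogenous full-length ER-alpha, 4xERE-luciferase), cultured 5 days in charcoal-stripped serum, exposed to compounds with 0.1 nM 17beta-estradiol (final) for 22 hr at 37C. Viability read in same wells as live-cell protease fluorescence after 30 min.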

[12] = qHTS assay to identify small molecule antagonists of the androgen receptor (AR) signaling pathway using the MDA cell line in the presence of 0.5 nM R1881 - cell viability counter screen (AID 1259242); note: nearly all actives have a fitted effect of over 45% in size
Outline: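 Live-cell protease fluorescence, CellTiter-Fluor, 30 min at 37C. Cells: MDA-kb2, 3,000/well, preincubated 5 hr. Compounds plus 0.5 nM R1881 final, 16 hr, 37C, 0% CO2.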

[13] = qHTS assay to identify small molecule HDAC inhibitors (AID 1259364); note: potency is the fitted concentration of half-maximal effect;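 note: wild-type HCT-116 cells with endogenous class I/II HDAC activity; nearly all actives have a fitted effect of over 45% in size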
Outline: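 HCT-116 (wild type), 1,500 cells/well, overnight; compound 2 hr 37C 5% CO2; HDAC-Glo I/II reagent 30 min RT; luminescence readout.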

[14] = qHTS assay to identify small molecule HDAC inhibitors - cell viability counter screen (AID 1259365)
Outline: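 Wild-type HCT-116 cells, 1,500/well, cultured overnight, then compound-treated 2 h at 37 C. Viability measured as ATP luminescence with CellTiter-Glo after 30 min at room temperature.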

[15] = qHTS assay to identify small molecule agonists of the sonic hedgehog signaling (Shh) pathway - cell viability counter screen (AID 1259366); note: nearly all actives have a fitted effect of over 50% in size
Outline: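 NIH/3T3-derived Gli1-Luc reporter cells, 2,000 per well, received compound after 4 h and were treated about 23 h at 37C. Viability measured in the same wells by CellTiter-Fluor fluorescence after 1 h.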

[16] = qHTS assay to identify small molecule antagonists of the sonic hedgehog signaling (Shh) pathway - cell viability counter screen (AID 1259367); note: nearly all actives have a fitted effect of over 55% in size
Outline: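 Viability was read by CellTiter-Fluor fluorescence in the same wells, reagent added 23 hr into compound treatment and incubated 1 hr at 37C. The 3T3 Gli1-Luc reporter cells (2,000/well) received conditioned medium after compound and ran 24 hr.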

[17] = target: Estrogen receptor (Homo sapiens) (UniProt P03372); assay: qHTS assay to identify small molecule antagonists of the estrogen receptor alpha (ER-alpha) signaling pathway using the BG1 cell line in the presence of 0.1 nM 17-beta-estradiol (AID 1259244); note: nearly all actives have a fitted effect of over 50% in size
Estrogen receptor (Homo sapiens), sequence (P03372 whole entry, looked up): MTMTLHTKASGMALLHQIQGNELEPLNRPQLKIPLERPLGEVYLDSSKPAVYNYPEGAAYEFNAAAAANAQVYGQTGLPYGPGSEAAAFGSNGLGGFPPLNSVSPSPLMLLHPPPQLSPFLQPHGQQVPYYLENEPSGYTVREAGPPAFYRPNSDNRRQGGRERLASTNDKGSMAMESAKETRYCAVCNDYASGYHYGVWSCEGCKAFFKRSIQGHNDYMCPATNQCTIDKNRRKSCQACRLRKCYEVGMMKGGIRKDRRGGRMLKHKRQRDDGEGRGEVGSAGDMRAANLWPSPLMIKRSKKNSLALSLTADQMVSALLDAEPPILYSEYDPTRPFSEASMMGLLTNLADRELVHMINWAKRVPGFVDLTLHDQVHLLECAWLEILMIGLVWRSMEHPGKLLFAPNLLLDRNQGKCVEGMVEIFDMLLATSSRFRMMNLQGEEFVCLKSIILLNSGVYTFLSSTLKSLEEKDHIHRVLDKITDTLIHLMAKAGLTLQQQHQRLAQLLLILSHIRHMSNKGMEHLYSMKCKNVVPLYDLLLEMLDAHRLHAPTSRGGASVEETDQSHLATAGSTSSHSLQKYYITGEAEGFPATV
Outline: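 Luminescence after ONE-Glo (30 min, room temperature) measured ERE-luciferase activity in VM7Luc4E2 cells treated 22 h with compound and 0.1 nM final 17beta-estradiol as stimulator.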

[18] = qHTS assay to identify small molecule phospholipidosis (PLD) inducers (AID 1259344; active = well fitted curve in the direction sought with a large enough effect; an effect the other way counts as inactive or inconclusive)
Outline: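 Phospholipid accumulation was scored by imaging: fixed, Hoechst-counterstained HepG2 cells stained with LipidTOX Red after 24 h compound exposure at 37 C. Read-outs were pit count and pit intensity per well or per cell, with amiodarone and DMSO controls.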

[19] = qHTS RealTime-Glo MT Cell Viability Assay in HEK293 cells - 24 hour (AID 1224886)
Outline: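 Assay medium contained NanoLuc luciferase plus cell-permeant prosubstrate, added with HEK293 cells at 600 cells/well. After 5 h at 37 C/5% CO2 compounds were added; plates stayed at 37 C for 40 h with serial luminescence reads.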

SMILES | Potency [1] | Potency [2] | Potency [3] | Potency [4] | Potency [5] | outcome [6] | Potency [7] | Potency [8] | Potency [9] | Potency [10] | Potency [11] | Potency [12] | Potency [13] | outcome [14] | Potency [15] | Potency [16] | Potency [17] | Potency [18] | Potency [19]
CC/C=C/CCO | inactive | inactive | inactive | inactive | inactive | inactive | inactive | inactive | inactive | inactive | inactive | inactive | inactive | inactive | inactive | inactive |  |  | 
COC(=O)Cc1cccc2ccccc12 | inactive | inactive | inactive | inactive | inactive | inactive | inactive | inactive | inactive | inactive | inactive | inactive | inactive | inactive | inactive | inactive | inactive |  | 
Cc1ccc2ccccc2c1[N+](=O)[O-] | inactive | inactive | inactive | inactive | inactive | inactive | inactive | inactive | inactive | inactive | inactive | inactive | inactive | inactive | inactive | inactive | inactive |  | 
CNc1ccccc1 | inactive | inactive | inactive | inactive | inactive | inactive | inactive | inactive | inactive | inactive | inactive | inactive | inactive | inactive | inactive | inactive | inactive |  | 
C[Si](C)(C)O[Si](C)(C)O[Si](C)(C)C | inactive | inactive | inactive | inactive | inactive | inactive | inactive | inactive | inactive | inactive | inactive | inactive | inactive | inactive | inactive | inactive |  |  | 
CC1(C)CC(O)CC(C)(C)N1[O] | inactive | inactive | inactive | inactive | inactive | inactive | inactive |  | inactive | inactive | inactive | inactive | inactive |  | inactive | inactive | inactive |  | 
CC(=O)c1cccnc1 | inactive | inactive | inactive | inactive | inactive | inactive |  | inactive | inactive | inactive | inactive | inactive | inactive | inactive | inactive | inactive | inactive |  | 
COC(=O)c1cc(Cl)ccc1[N+](=O)[O-] | inactive | inactive | inactive | inactive | inactive | inactive | inactive | inactive | inactive | inactive | inactive | inactive | inactive | inactive |  | inactive | inactive |  | 
Cc1cccc(C)c1NC(=O)CN1CCCC1 | inactive | inactive | inactive | inactive | inactive | inactive | inactive | inactive | inactive | inactive | inactive | inactive | inactive | inactive | inactive | inactive |  | inactive | 
Clc1ccccc1-c1nc(-c2ccncc2)no1 | inactive | inactive | inactive | inactive | inactive | inactive | inactive | inactive | inactive | inactive | inactive | inactive | 2.66 µM (active) |  | inactive | inactive |  | inactive | 
CC1(C)C(=O)NC(=O)N1CO | inactive | inactive | inactive | inactive | inactive | inactive | inactive | inactive | inactive | inactive | inactive | inactive | inactive | inactive | inactive | inactive | inactive |  | 
Nc1ccc(C(=O)Oc2ccccc2)c(O)c1 | inactive | inactive | inactive | inactive | inactive | inactive | inactive | inactive | inactive | inactive | inactive | inactive |  | inactive | inactive | inactive |  | inactive | 
CCCCCCCCS | inactive | inactive | inactive | inactive |  | inactive | inactive | inactive | inactive | inactive | inactive | inactive | inactive | inactive | inactive | inactive |  |  | inactive
CC(COc1ccccc1)NC(C)C(O)c1ccc(O)cc1 (stereo not drawn) | inactive | inactive | inactive | inactive |  | inactive |  | inactive |  | inactive | inactive | inactive | inactive | inactive | inactive | inactive | inactive | inactive | inactive
CC(O)C(C)O (stereo not drawn) | inactive | inactive | inactive | inactive |  | inactive | inactive | inactive |  | inactive | inactive | inactive | inactive | inactive | inactive | inactive |  |  | inactive
